Among the data in PubChem BioAssay (NCATS) are Potency values, retold here.

Structures are written as SMILES. Inconclusive results are not listed. Calls of active or inactive are those of the source. Calls follow the shape of the dose curve; as a rule, active = well fitted inhibition curve with a large enough effect; inconclusive = small, poorly fitted or top-dose-only effect; inactive = flat fitted curve, though single readings scatter.

Holding throughout (experiment): qHTS profiling for inhibitors of Plasmodium falciparum proliferation (AID 504749); also: nearly all actives have a fitted effect of over 60% in size
A general note: qHTS replaces the single test concentration by a dilution series.

Assay [1] has as its system AA1029. Conditions: P. falciparum in erythrocytes, SYBR Green DNA, 72 h; series mostly up to 12.8 µM. The method in brief: (§1)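 Quantitative HTS: compounds pinned into medium, infected erythrocytes added (0.3% parasitemia, 2.5% hematocrit), 72 h culture at 37 C under 5% CO2. Saponin/Triton lysis with SYBR Green I, overnight RT, then fluorescence read.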
The test system of assay [2] is ATS95. Conditions: P. falciparum in erythrocytes, SYBR Green DNA, 72 h; series mostly up to 12.8 µM. Summed up:
as §1

Assay [3] relates to CP211. The following applies: P. falciparum in erythrocytes, SYBR Green DNA, 72 h; series mostly up to 12.8 µM. Summed up: as §1
For assay [4], the system named is CP217. The following applies: P. falciparum in erythrocytes, SYBR Green DNA, 72 h; series mostly up to 12.8 µM. The method in brief: as §1
In assay [5] the test system is CP238. Conditions: P. falciparum in erythrocytes, SYBR Green DNA, 72 h; series mostly up to 12.8 µM. Summed up: as §1
The test system of assay [6] is CP252. The following applies: P. falciparum in erythrocytes, SYBR Green DNA, 72 h; series mostly up to 12.8 µM. Summed up:
as §1

Assay [7] concerns CP260. Conditions: P. falciparum in erythrocytes, SYBR Green DNA, 72 h; series mostly up to 12.8 µM. Summed up:
as §1

In assay [8] the test system is CP265. Conditions: P. falciparum in erythrocytes, SYBR Green DNA, 72 h; series mostly up to 12.8 µM. The method in brief: as §1
Assay [9] has as its system CP266. The following applies: P. falciparum in erythrocytes, SYBR Green DNA, 72 h; series mostly up to 28.7 µM. The method in brief:
as §1

Assay [10] deals with CP268. Conditions: P. falciparum in erythrocytes, SYBR Green DNA, 72 h; series mostly up to 12.8 µM. The method in brief: as §1
Assay [11] relates to CP269. Conditions: P. falciparum in erythrocytes, SYBR Green DNA, 72 h; series mostly up to 12.8 µM. Summed up: as §1
In assay [12] the test system is CP315. The following applies: P. falciparum in erythrocytes, SYBR Green DNA, 72 h; series mostly up to 12.8 µM. The method in brief: as §1
Assay [13] deals with CP325. The following applies: P. falciparum in erythrocytes, SYBR Green DNA, 72 h; series mostly up to 12.8 µM. The method in brief: as §1
In assay [14] the test system is CP335. Conditions: P. falciparum in erythrocytes, SYBR Green DNA, 72 h; series mostly up to 12.8 µM. Summed up:
as §1

Assay [15] relates to DIV14. Conditions: P. falciparum in erythrocytes, SYBR Green DNA, 72 h; series mostly up to 12.8 µM. The method in brief:
as §1

For assay [16], the system named is DIV17. The following applies: P. falciparum in erythrocytes, SYBR Green DNA, 72 h; series mostly up to 12.8 µM. The method in brief: as §1
The subject of assay [17] is N140. Conditions: P. falciparum in erythrocytes, SYBR Green DNA, 72 h; series mostly up to 12.8 µM. Summed up: as §1
In assay [18] the test system is PC26. The following applies: P. falciparum in erythrocytes, SYBR Green DNA, 72 h; series mostly up to 12.8 µM. The method in brief: as §1
The subject of assay [19] is SC27B. Conditions: P. falciparum in erythrocytes, SYBR Green DNA, 72 h; series mostly up to 12.8 µM. The method in brief:
as §1

Assay [20] deals with TAB165. The following applies: P. falciparum in erythrocytes, SYBR Green DNA, 72 h; series mostly up to 12.8 µM. Summed up: as §1
Potency is read from the fitted curve at half-maximal effect.

As to `Cc1cc(/C=C\c2ccc3cc(N(C)C)ccc3[n+]2C)c(C)n1-c1ccccc1`, the Potency in assay [1] was 1580 nM (active); in assay [2], 1580 nM (active); in assay [3], 1810 nM (active); in [4], 3160 nM (active); in assay [5], 1580 nM (active); in assay [6], 3550 nM (active). Also, the Potency was 355 nM (active) in [7]; 2510 nM (active) in assay [8]; 2870 nM (active) in [9]; 4050 nM (active) in [10]; 2560 nM (active) in [11]; 2030 nM (active) in assay [12]. For the same compound, the Potency in assay [13] is 2560 nM (active); in [14] it was 572 nM (active); in assay [15], 2870 nM (active); in [16] it was 3610 nM (active); in [17], 3980 nM (active); in assay [18], 3610 nM (active). Further, the Potency in assay [19] is 2510 nM (active); in assay [20], 794 nM (active).
As for `CN(C)CC/C=C1\c2ccccc2CSc2ccccc21`, in [9], the Potency result was “inactive”.
Regarding `CC(C)N1CCN(c2ccc(OC[C@@H]3CO[C@@](Cn4cncn4)(c4ccc(Cl)cc4Cl)O3)cc2)CC1`, the Potency result in assay [1], in assay [2], in [3], in [4], in assay [5] and in assay [6] was “inactive” throughout. The Potency result in assay [7], in [8], in assay [10], in assay [11], in assay [12] and in assay [13] was “inactive” in each case. Also, the Potency entry in [14], in assay [15], in assay [16], in [17], in assay [18] and in [19] was “inactive” throughout. Besides, in assay [20], the Potency entry is “inactive”.
